Mcl1-Noxa inh = Mcl-1/Noxa interaction inhibition; Q07820; hit rate 1.5% among 220,000; inhibition, % at 21.7 µM; TR-FRET Mcl-1/Noxa peptide binding, 2 h;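 active means compounds that cut the protein-peptide binding signal by more than 50% relative to plate controls in a single-dose test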;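 further: His-tagged Mcl-1 with rhodamine Noxa BH3 peptide and terbium anti-His antibody; 0% = Mcl-1 plus Noxa peptide wells and 100% = peptide-only wells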
Target sequence (Q07820 whole entry, looked up): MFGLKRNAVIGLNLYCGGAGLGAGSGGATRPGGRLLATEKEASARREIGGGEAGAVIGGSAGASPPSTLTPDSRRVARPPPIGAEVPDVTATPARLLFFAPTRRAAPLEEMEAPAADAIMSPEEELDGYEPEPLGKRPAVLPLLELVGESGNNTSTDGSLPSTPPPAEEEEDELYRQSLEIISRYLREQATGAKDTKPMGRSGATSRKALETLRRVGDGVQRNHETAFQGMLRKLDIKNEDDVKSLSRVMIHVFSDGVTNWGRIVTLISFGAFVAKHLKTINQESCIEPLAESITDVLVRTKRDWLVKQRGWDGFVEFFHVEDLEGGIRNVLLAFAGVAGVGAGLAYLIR
MCL1-BIM inh = disrupts human MCL1 binding to BIM-BH3 peptide; Q07820; GST-MCL1 / FITC-Bim-BH3 fluorescence polarization; inhibition, % at 10.9 µM; hit rate 0.68% among 320,000;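 active means inhibition above the mean inhibition of all tested compounds plus 3 SD, set per campaign, cut at about 40% in these data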;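 further: 0% = DMSO wells and 100% = unlabeled Bim-BH3 peptide control; higher means more loss of mP so more displacement of Bim peptide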
BCLXL inh = blocks human Bcl-xL binding to Bim BH3 peptide; Q07817; GST-Bcl-xL / FITC-Bim BH3 peptide fluorescence polarization; inhibition, % at 10.9 µM; hit rate 0.7% among 320,000; AID 2129;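 active means inhibition above the mean of all tested compounds plus 3 SD, cutoff set per campaign, cut at about 30% in these data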;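 further: 0% = DMSO wells and 100% = unlabeled Bim-BH3 peptide competitor; inhibitors lower millipolarization by displacing the labeled peptide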
Target sequence (Q07817 whole entry, looked up): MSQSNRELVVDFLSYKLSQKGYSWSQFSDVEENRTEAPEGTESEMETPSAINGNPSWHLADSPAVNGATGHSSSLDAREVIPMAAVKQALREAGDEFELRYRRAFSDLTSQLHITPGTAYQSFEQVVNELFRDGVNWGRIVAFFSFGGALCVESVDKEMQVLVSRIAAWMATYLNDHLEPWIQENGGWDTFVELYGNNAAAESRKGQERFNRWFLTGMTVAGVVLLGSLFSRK
GLD-1 RNA inh = GLD-1-TGE RNA interaction inhibition (C. elegans) | Q17339 | purified GLD-1 + fluorescein TGE RNA, fluorescence polarization | inhibition, % at 5.96 µM | hit rate 0.44% among 320,000;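 active means percent inhibition above a per-plate cutoff, the plate mean of test compounds plus 3 SD, cut at about 30% in these data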;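 further: 0% = DMSO wells with GLD-1 and probe and 100% = wells lacking GLD-1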
Mcl1 Bid PPI = disrupts binding of human Mcl-1 to Bid peptide; Q07820; TR-FRET Mcl-1/Bid-Dy647 peptide binding, 1536-well; inhibition, % at 21.7 µM; hit rate 0.97% among 220,000; AID 1021;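 active means compounds that cut the binding signal by more than half at the single screening dose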;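 further: His-tagged Mcl-1 with europium anti-His antibody binding Bid BH3 peptide; 0% = Mcl-1 plus peptide wells and 100% = peptide-only wells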
Bim-Mcl-1 = human Bim-Mcl-1 interaction inhibition. Q07820. Bead-based flow cytometry, Bim peptide-Mcl-1 binding. inhibition, % at 10 µM. hit rate 0.1% among 190,000; in the data active means inhibition above about 40%;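 further: 0% = no compound tracer wells and 100% = peptide blocker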
* hit, by the source's call; nt = no result shown. Hits are enriched below; roughly 2.3% of the tested compounds scored in any of these assays.

SMILES	Mcl1-Noxa inh	MCL1-BIM inh	BCLXL inh	GLD-1 RNA inh	Mcl1 Bid PPI	Bim-Mcl-1
CSc1nc2ccc3nc(NC(=O)c4cccs4)sc3c2s1	30	8	5	3	66*	-15
Cc1c(C(=O)OCC2CCCO2)[nH]c2c1C(=O)CC(c1ccco1)C2 (stereo unspecified)	70*	34	13	-6	9	0
CCc1cc(=O)oc2cc3occ(-c4ccc(OC)c(F)c4)c3cc12	1	-31	-1	-4	67*	-25
O=C(Cc1ccc(Br)cc1)Nc1ncc([N+](=O)[O-])s1	70*	8	5	-1	-20	nt
CCOc1ccc(CNn2cnnc2)cc1	nt	1	3	9	nt	nt
COc1ccccc1C(=O)N1CCC(N2CCN(c3ccccc3OC)CC2)CC1	16	2	5	2	24	nt
Oc1ccc(N=Nc2cccc(C(F)(F)F)c2)cc1C=Nc1ccc(N2CCOCC2)cc1	69*	9	6	4	11	3
COc1cc(SC)ccc1C(=O)NCCc1ccccc1	15	7	7	4	-29	-4
CN(C)c1ccc2nc3ccc(=[N+](C)C)cc-3sc2c1	58*	18	5	8	-111	5
COCCn1cnc2c(c1=O)c1nc3ccccc3nc1n2/N=C/c1ccco1	-15	11	7	-1	-18	nt
COc1ccc(NC(=O)CN(C)C(=O)c2cc3c(s2)CCCCC3)cc1	nt	-1	2	0	nt	nt
Cc1ccc(C23OC(=O)C(C)(C)C2OC(=O)C3(C)C)cc1 (stereo unspecified)	-4	6	2	1	-14	-7
C/C(=C\c1ccco1)C1C(C#N)=C(N)Oc2n[nH]c(-c3ccccc3)c21 (stereo unspecified)	69*	2	8	1	5	2
COc1cccc(C(=O)NNC(=O)c2ccc(NS(=O)(=O)c3cccs3)cc2)c1OC	nt	3	7	-4	nt	nt
CC1(C)CC(NC(=O)COc2ccc([N+](=O)[O-])cc2)CC(C)(C)N1	22	6	4	2	-12	68*
C[C@H](NC(=O)c1ccccc1)C(=O)OCC(=O)Nc1ccc2c(c1)OCO2	nt	-12	-5	1	nt	nt
O=C(C[n+]1cccc2ccccc21)c1ccc(Br)cc1	nt	-1	2	-5	nt	nt
COc1ccccc1NC(=O)N1CCCC1C(=O)NCc1ccccc1F (stereo unspecified)	-4	-1	1	-2	2	-3
O=c1cc(-c2ccc([N+](=O)[O-])cc2)nc2cc(-c3ccc(Cl)cc3)[nH]n12	97*	-2	3	8	87*	-4
O=C1C2CC=C(Cl)CC2C(=O)N1CCc1c[nH]c2ccccc12 (stereo unspecified)	19	0	-1	-3	-46	5
COc1ccccc1N1CCN(C(=O)c2ccc(S(=O)(=O)N3CCCCCC3)cc2)CC1	-3	1	7	0	-16	0
C=CCN(c1ccc(Br)cc1C(=O)OC)S(C)(=O)=O	nt	0	47*	-5	nt	nt
CCC1(c2ccccc2)NC(=O)N(CC(=O)Nc2cc(S(=O)(=O)N3CCOCC3)ccc2OC(C)C)C1=O (stereo unspecified)	nt	-13	-7	3	nt	nt
COC(=O)c1ccc(=O)c2nc3/c(=C/O)c(O)cc(=O)c3[nH]c12	98*	97*	90*	4	75*	nt
Cc1ccc2c(c1)N(C(=O)CCC(=O)NCC(C)c1ccccc1)CC(C)O2 (stereo unspecified)	nt	4	2	1	nt	nt
SMILES	Mcl1-Noxa inh	MCL1-BIM inh	BCLXL inh	GLD-1 RNA inh	Mcl1 Bid PPI	Bim-Mcl-1
CC(=O)NC(Nc1c(C)n(C)n(-c2ccccc2)c1=O)C(Cl)(Cl)Cl (stereo unspecified)	19	6	3	8	-18	0
Cc1nn(-c2ccccc2)cc1C(c1c(N)[nH]c(=S)[nH]c1=O)c1c(N)[nH]c(=S)[nH]c1=O	31	3	12	0	-38	-2
Cc1sc(-n2c(C)cc(/C=C3\SC(=S)NC3=O)c2C)c(C#N)c1C	75*	-56	-32	-31	-56	0
CCCOc1ccc(-c2nnc(N)s2)cc1	62*	6	-1	5	-37	-3
CSc1nc(NCc2ccco2)c2c3c(sc2n1)CN(C)CC3	57*	17	16	-7	9	2
O=C(c1cccc(N2C(=O)c3ccccc3C2=O)c1)N1CCCCCC1	8	0	-1	0	-9	-1
O=C1CCCC2=C1C(c1cn(-c3ccccc3)nc1-c1cccs1)c1c([nH]c(=O)[nH]c1=O)N2 (stereo unspecified)	62*	11	1	-1	50	0
Cc1ccc(N=Cc2nc(-c3ccc(C)cc3)oc2O)cc1	-11	nt	nt	nt	-2	-2
COc1ccc(/C=N/n2c(C)nc3ccccc3c2=O)cc1OC	nt	6	3	6	nt	nt
Cc1ccc(C(=O)COc2ccccc2-c2ccccc2)cc1C	11	-6	6	-6	-7	-3
CCN(C(=O)CN1CCN(C)CC1)c1cccc2ccccc12	23	-5	-1	-7	56*	9
CCN(CC)S(=O)(=O)c1ccc(N/N=C(\C)c2ccc3c(c2)OCO3)c([N+](=O)[O-])c1	28	-7	3	-4	6	0
CCN(CC)c1ccc(NC(=O)COC(=O)/C=C/c2nc3ccccc3s2)cc1	56*	2	4	7	-3	0
C/C(N)=C(/C#N)C(=O)CSc1nnc(Nc2ccccc2)s1	16	-7	-10	-4	7	0
CCN1CCc2nc3sc(C(=O)N4CCc5ccccc5C4)c(N)c3cc2C1	nt	32	29	22	nt	nt
NC1=NC(=O)C2(COC(c3cccnc3)OC2)S1 (stereo unspecified)	7	6	86*	5	1	0
O=[N+]([O-])c1cc(Cl)cc(/C=N/Nc2nc3ccccc3s2)c1O	67*	9	4	-1	-15	-1
CCN(CC)CCNC(=O)c1ccc(NC(=O)c2ccccc2-c2ccc(C(F)(F)F)cc2)cc1	nt	-4	6	2	nt	nt
O=c1c2cc(N3CCOCC3)ccc2[nH]c(=S)n1Cc1ccco1	58*	22	10	5	-99	3
Oc1cc2c(cc1C(c1ccc(Cl)c(Cl)c1)N1CCCC1)OCO2 (stereo unspecified)	92*	nt	nt	nt	94*	-3
Cc1cc2c(c(=O)n1CC1CCCO1)C(c1ccco1)C(C#N)=C(N)O2 (stereo unspecified)	-2	0	2	1	-77	6
COc1ccc(N/C=C2\C(=O)CCc3c2oc2cc(Cl)c(O)c(Cl)c32)cc1	74*	32	6	1	86*	nt
CCCCn1c(-c2ccc(Cl)cc2)nc2c(=O)n(C)c(=O)[nH]c21	76*	nt	nt	nt	-29	-1
COc1cc(OC)cc(C(=O)Nc2cc(-c3cn4cccnc4n3)ccc2C)c1	19	-3	4	-7	-8	-1
O=C(O)CCCN1C(=O)/C(=C/c2cn(-c3ccccc3)nc2-c2cccs2)SC1=S	87*	nt	nt	nt	78*	-1
CCc1cc(C(=O)N=Nc2c(O)[nH]c3ccc([N+](=O)[O-])cc23)c2ccccc2n1	92*	38	12	-7	-48	-1
Cc1ccc2nc(N3CC(=O)Nc4ccccc43)nc(-c3ccccc3)c2c1	10	-4	3	-4	97*	15
Nc1nc(-c2ccco2)c(-c2ccco2)s1	42	25	18	2	-35	-3

Bioassay records: PubChem BioAssay, several laboratories
